Test results as given in PubChem BioAssay AID504332 (National Center for Advancing Translational Sciences (NCATS), 2011).
Screen size: about 350,000 compounds; about 31,000 (8.9%) were called active. About 15% were inconclusive and are not listed. Calls follow the shape of the dose curve; as a rule, active = well fitted inhibition curve with a large enough effect; inconclusive = small, poorly fitted or top-dose-only effect; inactive = no such curve, though single readings can be large or run the other way. The entries come from a sample that favours actives as a whole. Where a call stands in place of a potency, no number is given.

The molecules below were run against Histone-lysine N-methyltransferase EHMT2 (Homo sapiens) (UniProt Q96KQ7) (assay: qHTS Assay for Inhibitors of Histone Lysine Methyltransferase G9a). Details: G9a H3K9 monomethylation, AlphaScreen, 2 h; series mostly up to 59 µM.
Outline: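 Signal arises when biotinylated H3K9 peptide, once monomethylated, bridges streptavidin donor and antibody-captured acceptor beads. Enzyme at 20 nM was preincubated 15 min with test compounds; peptide 500 nM and SAM 20 uM then reacted for 2 h.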
Also: nearly all actives have a fitted effect of over 75% in size.
Potency is read from the fitted curve at half-maximal effect.

Histone-lysine N-methyltransferase EHMT2 (Homo sapiens), sequence (Q96KQ7 913-1193 limits assumed): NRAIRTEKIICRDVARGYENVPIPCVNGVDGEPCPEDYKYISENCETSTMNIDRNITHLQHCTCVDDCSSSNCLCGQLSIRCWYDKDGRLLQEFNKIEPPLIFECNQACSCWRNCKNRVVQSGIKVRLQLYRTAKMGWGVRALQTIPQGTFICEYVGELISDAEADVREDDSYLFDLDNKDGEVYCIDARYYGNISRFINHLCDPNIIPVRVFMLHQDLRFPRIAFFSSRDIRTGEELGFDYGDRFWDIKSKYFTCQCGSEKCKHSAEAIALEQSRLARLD

Structure (SMILES) | activity, negative = inhibition | Potency
O=c1c2cc(-c3ccccc3)sc2nc2n1N=C(c1cccs1)CS2 | – | 11.2 µM (active)
Cc1ccccc1-c1ccc(C(=O)O)s1 | – | inactive
CCOc1cc(/C=N/NC(=O)c2cccc(S(=O)(=O)N3CCOCC3)c2)ccc1OCC(=O)N(C)C | – | inactive
O=C(Nc1cccnc1)c1cc([N+](=O)[O-])ccc1Cl | – | inactive
CCOc1ccc(C(=O)COC(=O)c2ccc(-n3cnnn3)cc2)cc1 | 51.5% [at 102 µM] (inactive) | –
COc1ccc2cc(-c3nc(Cl)c4c5c(sc4n3)CC(C)CC5)c(=O)oc2c1 (centres undefined) | – | inactive
Cc1ccc(S(=O)(=O)NCCC(=O)NNC(=O)C2COc3ccccc3O2)cc1 (centres undefined) | – | inactive
Cc1cccc(NC(=O)Cn2cc(S(=O)(=O)Cc3ccccc3Cl)c3ccccc32)c1 | – | inactive
CC(=O)Oc1ccc(N(C(C)=O)S(=O)(=O)c2ccc3ccccc3c2)cc1Br | – | inactive
COc1ccc(NC(=O)CN(C)CC(=O)Nc2cccc(C(F)(F)F)c2)cc1 | 6.72% [at 102 µM] (inactive) | –
O=C(CN1c2ccccc2S(=O)(=O)c2ccccc21)Nc1cccc(C(F)(F)F)c1 | – | inactive
Cc1ccc(-c2cc(C(=O)N3CCc4ccccc4C3)no2)cc1 | – | inactive
COc1ccc(-c2cc(C(F)(F)F)nc(SCC(=O)N(C)Cc3ccccc3)n2)cc1OC | – | inactive
Cc1cc(NC(=O)C(C)SCC(=O)Nc2ccccc2N2CCCCC2)no1 (centres undefined) | – | inactive
CN(C)C(=O)c1nc2ccc(Cl)cn2c1CN1CCN(c2ncccn2)CC1 | 13.2% [at 102 µM] (inactive) | –
COc1ccc(/C=C2/SC(=O)N(CCCCCC(=O)Nc3ccccc3C(=O)O)C2=S)cc1 | – | 35.5 µM (active)
COC(=O)[C@H](Cc1ccccc1)NC(=O)[C@@H]1C[C@H]1[C@@H](NC(=O)OCc1ccccc1)c1ccccc1 | – | inactive
COc1ccc(NC(=O)c2cn(-c3ccccc3)nc2SC)cc1 | – | 39.8 µM (active)
CCN(CC)c1ccc(NC(=O)C2CCC(CNc3c(N4CCCC4)c(=O)c3=O)CC2)c(C)c1 (centres undefined) | – | 39.8 µM (active)
COc1ccc(OC)c(-c2csc(NC(=O)COC(=O)C3CC3)n2)c1 | – | inactive
O=C(CC1Nc2ccccc2NC1=O)Nc1ccccc1NC(=O)CC1Nc2ccccc2NC1=O (centres undefined) | -46.1% [at 102 µM] (inactive) | –
COC(=O)c1cn(C(=O)c2ccc(Cl)cc2)c2ccccc12 | – | inactive
COc1ccc(N(CC(=O)NCCc2ccc(Cl)cc2)S(=O)(=O)c2c(C)nn(C)c2C)cc1 | – | inactive
COc1cc(OC)cc(C(=O)OCC(=O)Nc2ccc(F)cc2F)c1 | – | inactive
CCOC(=O)CCCNC(=O)COC(=O)/C=C/c1ccc2c(c1)OCO2 | – | inactive

Structure (SMILES) | activity, negative = inhibition | Potency
COc1ccc(OCCCCN2CCC(C)CC2)cc1 | 5.74% [at 102 µM] (inactive) | –
COc1ccc(NC(=O)CCN2CCN(CCO)CC2)cc1 | – | inactive
CS(=O)(=O)c1ccc2nc(NC(=O)C3CCCCC3)sc2c1 | – | inactive
N#C/C(=C\N1CCOCC1)S(=O)(=O)c1ccc(Cl)cc1 | – | inactive
CCOc1ccccc1NC(=O)Cn1c(=O)n(Cc2ccccc2)c(=O)c2c(C)c(C(=O)N(C)C)sc21 | – | inactive
COC(=O)C1(C)NC(c2ccc(C)cc2)C2C(=O)N(c3ccc(F)cc3)C(=O)C21 (centres undefined) | – | inactive
CCOc1ccc(C(C)=O)cc1COC(=O)CN1C(=O)NC2(CCCC2)C1=O | – | 56.2 µM (active)
CCn1cc(C(=O)OCC(=O)Nc2cccc(C)c2)c(=O)c2ccc(C)nc21 | – | inactive
COc1ccc(S(=O)(=O)NCCc2c[nH]c3ccccc23)cc1OC | – | inactive
Cc1ccc(N2C(=O)CC(N3CCSCC3)C2=O)c(C)c1 (centres undefined) | -5.6% [at 102 µM] (inactive) | –
COC(=O)c1c(C)oc2ccc(N(C(=O)Oc3ccccc3)S(=O)(=O)c3ccccc3)cc12 | – | inactive
Cc1cc(NC(=O)Cn2nc(C(F)(F)F)c3c2CCCC3)no1 | – | inactive
O=C(O)C1CCCN1S(=O)(=O)c1ccc2c(c1)CCC2 (centres undefined) | – | 56.2 µM (active)
CN(C)S(=O)(=O)c1ccc(N2CCCC2=O)c([N+](=O)[O-])c1 | – | inactive
Cc1cc(-c2ccc(C)c(S(=O)(=O)Nc3ccc(S(N)(=O)=O)cc3)c2)on1 | -5.1% [at 102 µM] (inactive) | –
CCc1c(C)sc(NC(=O)c2ccc(Br)o2)c1C(=O)OC | – | inactive
COc1ccc(CNc2ccc3c(c2)CCC3)cc1OC | – | 39.8 µM (active)
COc1cc(C(=O)Nc2ccc(-n3c(C)nc4ccccc4c3=O)cc2)cc(OC)c1OC | – | inactive
Cc1ccc(-c2cnc(C3CC3)o2)cc1S(=O)(=O)Nc1cccc(C)c1C | -9.84% [at 12.7 µM] (inactive) | –
CC(=O)N(OCc1ccc(OC(C)C)c(Cl)c1)C(C)=O | -0.368% [at 102 µM] (inactive) | –
CC1CCCN(S(=O)(=O)c2ccc3[nH]c(=O)cc(C(=O)NCCc4ccc(Cl)cc4)c3c2)C1 (centres undefined) | – | inactive
O=c1c(-c2ccccc2Cl)c[nH]n1-c1ccccc1 | – | inactive
Cc1cc(C)c2[nH]c(=O)c(CN(Cc3ccccc3)C(=S)NCCCN(C)C)cc2c1 | – | inactive
COc1ccccc1N1CCN(C(=O)C2Cc3ccccc3CN2C(=O)c2ccco2)CC1 (centres undefined) | – | inactive
COc1cc(OC)c(OC)cc1/C=C/c1nc2ccccc2c(=O)n1-c1ccc(Br)c(C)c1 | – | inactive

Structure (SMILES) | activity, negative = inhibition | Potency
CC(=O)N1c2ccccc2CC1C(=O)N1CCN(c2ccc(F)cc2)CC1 (centres undefined) | – | inactive
O=C(COc1ccccc1)N1CCc2ccccc2C1 | – | inactive
Cc1ccccc1NC(=O)Cn1c(=O)n(CC2CCC(C(=O)NCCc3ccccc3)CC2)c(=O)c2ccccc21 (centres undefined) | – | inactive
COc1ccc(CNC(=O)CS(=O)Cc2nc(-c3cccc(C)c3)oc2C)cc1 (centres undefined) | – | inactive
Cc1ccc2oc3c(c(=O)c2c1)C(c1ccc(O)cc1)N(Cc1ccc2c(c1)OCO2)C3=O (centres undefined) | – | inactive
COc1ccccc1C(=O)NCCC(=O)NCC(c1ccco1)N1CCCCC1 (centres undefined) | -3.11% [at 102 µM] (inactive) | –
O=C1NC(c2cccc(Cl)c2)Nc2ccccc21 (centres undefined) | – | inactive
CN(CCO)c1ccc(/C=N/Nc2nncc3ccccc23)cc1 | – | 31.6 µM (active)
COC(=O)c1nc(NC(=O)c2ccc(C(C)(C)C)cc2)n[nH]1 | – | 31.6 µM (active)
Clc1cccc(N=C2NN=C(c3ccc4c(c3)OCCO4)CS2)c1 | – | 14.1 µM (active)
C[C@@H]1O[C@@H](OC[C@H]2O[C@@H](Oc3c(-c4ccc(O)cc4)oc4cc(O)cc(O)c4c3=O)[C@H](O)[C@@H](O)[C@@H]2O)[C@H](O)[C@H](O)[C@H]1O | 4.77% [at 12.7 µM] (inactive) | –
O=c1[nH]c2cc(Br)ccc2n2cccc12 | – | inactive
COc1cccc2cc(-c3nc(Cl)c4c5c(sc4n3)CC(C)CC5)c(=O)oc12 (centres undefined) | – | inactive
Cc1cc(C)c(-c2csc(NC(=O)CCCc3nc4ccccc4c(=O)[nH]3)n2)c(C)c1 | – | 50.1 µM (active)
COc1ccc(Cn2ccn(Cc3cccc(OC)c3)c(=O)c2=O)cc1 | – | inactive
N#CCCN(C(=O)COC(=O)C1CCN(c2ccc(C(F)(F)F)cn2)CC1)c1ccc(F)cc1 | – | inactive
COc1ccc(N/N=C2/CCCCC2=O)cc1 | – | 10 µM (active)
N#CCC(=O)NC(=O)NCC1CC1 | – | 39.8 µM (active)
CC(C)N1C(=O)C2C(C(=O)NC3CCCCC3)C3C=CC2(O3)C1C(=O)NC1CCCC1 (centres undefined) | – | inactive
COc1ccc(SCc2cc(=O)c3ccc(C)c(C)c3[nH]2)cc1 | – | inactive
COc1ccc(CCNC(=O)c2cn(C)c3ccc(S(=O)(=O)N(C)C4CCCCC4)cc3c2=O)cc1OC | – | inactive
CCOc1ccc(-c2noc(CCC(=O)NC3CCCC3)n2)cc1OC | – | inactive
CC(NC(=O)c1cccc(S(=O)(=O)N2CCc3ccccc3C2)c1)c1ccco1 (centres undefined) | – | inactive
COc1ccc(NC(=O)C(c2ccccc2)N2Cc3ccccc3C2=O)cc1 (centres undefined) | – | inactive
O=C(N/N=C/c1ccc(Cl)c(Cl)c1)c1ccc2nc[nH]c2c1 | – | inactive

Structure (SMILES) | activity, negative = inhibition | Potency
CN(C(=O)COC(=O)c1cc(-c2ccco2)nc2ccccc12)C1CCS(=O)(=O)C1 (centres undefined) | – | 2.51 µM (active)
Cc1cccnc1CC(C)NC(=O)c1cc(COc2cncc(Cl)c2)on1 (centres undefined) | – | inactive
COc1cc([N+](=O)[O-])ccc1NC(=O)COC(=O)CCOc1ccc(C)cc1 | – | inactive
CCCn1c(SCC(=O)c2ccc3c(c2)OCCO3)nnc1C(C)C | – | 44.7 µM (active)
NC(=O)NCCCC(=O)O | -0.244% [at 12.7 µM] (inactive) | –
Cc1ccc(N/C=C/C(=O)c2ccccc2)cc1C | – | inactive
COc1ccc(NC(=O)C(=O)NCC(=O)Nc2cccc(C(F)(F)F)c2)cc1 | 2.22% [at 102 µM] (inactive) | –
CCC(C)c1ccc2oc(-c3ccc(NC(=O)c4cc5ccccc5o4)cc3)nc2c1 (centres undefined) | – | inactive
CC(C)c1ccc(NC(=S)NNc2ccc(Cl)c(C(=O)O)c2)cc1 | – | 10 µM (active)
COc1ccc(NC(=O)CSc2nccn2Cc2ccc3c(c2)OCO3)cc1 | – | inactive
Cc1cc(N=Nc2ccc3ccccc3c2)ccc1O | – | 35.5 µM (active)
CCOc1ccc(NC(=O)CN(C)C(=O)CCSc2ccc(F)cc2)cc1OCC | 21% [at 12.7 µM] (inactive) | –
COCCNC(=O)/C(C#N)=C/c1cccc(OCc2ccccc2)c1 | – | inactive
O=C(O)c1cccc2c1C(=O)N(C1CCCC1)C2 | – | inactive
COc1cc(OC)nc(NC(=O)CCl)n1 | – | inactive
CCOc1ccc(/C=N/Nc2nncc(-c3ccccc3)n2)cc1OC | 16% [at 102 µM] (inactive) | –
O=C(CSc1nc2ccc([N+](=O)[O-])cc2[nH]1)c1ccc(Cl)cc1 | – | 5.01 µM (active)
CCOC(=O)c1sc2nc(CSCC(=O)OCc3ccc(C(=O)OC)o3)[nH]c(=O)c2c1C | – | inactive
Cc1ccc(OCC(=O)Nc2ccc(S(=O)(=O)Nc3ccccn3)cc2)cc1 | – | inactive
COc1ccc(OCCCC(=O)OC(C)C(=O)Nc2ccccc2[N+](=O)[O-])cc1 (centres undefined) | -1.74% [at 2.33 µM] (inactive) | –
O=C(Nc1cccnc1)c1cccc(S(=O)(=O)N2CCCC2)c1 | – | inactive
Cc1ccc(CN2CCC(CNC(=O)c3cnn(-c4ccc(C)cc4)c3C3CCN(C(=O)OC(C)(C)C)CC3)CC2)cc1 | – | inactive
CCOC(=O)CC1(NC(=O)c2cc(COc3cncc(Cl)c3)on2)CCCCC1 | – | inactive
O=C(CNCc1cccs1)Nc1cc(S(=O)(=O)N2CCCC2)ccc1Cl | – | inactive
